Assay results as given in PubChem BioAssay AID624305 (National Center for Advancing Translational Sciences (NCATS), 2012).
Results filed as inconclusive are left out. Unmarked numbers belong to inactive results. The source made the active and inactive calls. Calls come from the whole dose curve; as a rule, active = well fitted activation curve with a large enough effect; inconclusive = small, poorly fitted or top-dose-only effect; inactive = no such curve, though single readings can be large or run the other way.

Assay: qHTS assay for re-activators of p53 using a Luc reporter: Hit Validation; note: nearly all actives have a fitted effect of over 75% in size; for activation: 0% is about no effect
Details: p53-responsive luciferase reporter cells, luminescence, H1299 line expressing heat-sensitive Ala138Val p53; series mostly up to 46.1 µM; activation: at the top concentration
Method in brief: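 H1299 (p53-null) cells stably carrying p53-A138V and a BP100-luciferase reporter, 1000 cells/well, treated 24 h at 37 deg C. Compounds at several concentrations, 1:5 dilution; nocodazole control; luminescence read after 10 min with detection reagent.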
Potency is the fitted concentration of half-maximal effect.

Going from `O=C(Cc1ccccc1)Nc1ccc(NC(=O)c2cccnc2)cc1` to `COc1cc(OC)cc(C(=O)NNC(=O)c2ccccn2)c1`, the “activation” value falls from 12% to -2.08%.

First: COc1ccc(-c2cc(C(F)(F)F)nc(-n3ccnc3C)n2)cc1
Second: Cc1ccc(CSc2nc3ccncc3[nH]2)cc1
The “activation” value of the first is higher: -38% for the first, -42.2% for the second.

Going from `N#CC1=C(N)N2C(=C(C#N)C13CCCCC3)SC1CCCCC12O` (stereo not given) to `COc1cccc(NC(=O)CSC2=C(C#N)C(c3ccco3)C3=C(CCCC3=O)N2)c1` (stereo not given), the “activation” value rises from -17.2% to 8.33%.

Compared with `Cc1cc(Br)c(S(=O)(=O)NCCN2CCOCC2)cc1C`, `COc1ccc(CCNC(=O)/C=C/c2ccc(S(=O)(=O)N3CCOCC3)cc2)cc1` is lower in “activation” value: 6.25% for the first, 0.521% for the second.

First: CCCCNC(=S)N(Cc1c(C)noc1C)c1ccccc1
Second: CCCN1CCC(NC(=O)Cc2ccc(C)cc2)CC1
The “activation” value of the first is higher: 4.69% for the first, -2.6% for the second.

Compared with `O=[N+]([O-])c1cc(C(F)(F)F)ccc1NCCc1c[nH]c2ccccc12`, `CCc1ccc(-n2cc(-c3ccc([N+](=O)[O-])cc3)[nH]c2=S)cc1` is lower in “activation” value: 5.73% for the first, -89.6% for the second.

Compared with `Cc1ccc(-c2nnc(N(C)C(=O)C3CCCO3)s2)cn1` (stereo not given), `COc1ccc(C2SCCN2C(=S)Nc2ccc(Cl)cc2)cc1` (stereo not given) is higher in “activation” value: -1.56% for the first, 24.5% for the second.

For `COC(=O)CSc1nc2cc(OC)ccc2cc1C#N`, the Potency was 9.2 µM (active).
With `Cc1ccc(OCC(=O)Nc2ccc(Cl)cc2)c([N+](=O)[O-])n1` the Potency was 16.4 µM (active).
For `COc1ccc(C(=O)Nc2nnc(C(F)(F)F)s2)cc1`, the Potency was 10.3 µM (active).
In the case of `CC(/C=N/Nc1nc2ccccc2[nH]1)=C\c1ccccc1`, the Potency is reported as 0.651 µM (active).
With `COc1ccc(/C(N)=N/OC(=O)c2cccs2)cc1` the Potency was 5.17 µM (active).
In the case of `Cc1sc(NC(=O)c2ccc(Cl)s2)c(C(N)=O)c1C`, the Potency is reported as 4.11 µM (active).
